Structures are written as SMILES. Inconclusive results are not listed. Entries that show only a call come without a potency. Calls of active or inactive are those of the source. The call rests on the fitted dose curve; in most records, active means well fitted inhibition curve with a large enough effect; inconclusive means small, poorly fitted or top-dose-only effect; inactive means no such curve, though single readings can be large or run the other way.
Potency means the concentration at half of the fitted maximal effect.

Sequence of Tyrosine-protein kinase Yes (Homo sapiens) (P07947 whole entry, looked up): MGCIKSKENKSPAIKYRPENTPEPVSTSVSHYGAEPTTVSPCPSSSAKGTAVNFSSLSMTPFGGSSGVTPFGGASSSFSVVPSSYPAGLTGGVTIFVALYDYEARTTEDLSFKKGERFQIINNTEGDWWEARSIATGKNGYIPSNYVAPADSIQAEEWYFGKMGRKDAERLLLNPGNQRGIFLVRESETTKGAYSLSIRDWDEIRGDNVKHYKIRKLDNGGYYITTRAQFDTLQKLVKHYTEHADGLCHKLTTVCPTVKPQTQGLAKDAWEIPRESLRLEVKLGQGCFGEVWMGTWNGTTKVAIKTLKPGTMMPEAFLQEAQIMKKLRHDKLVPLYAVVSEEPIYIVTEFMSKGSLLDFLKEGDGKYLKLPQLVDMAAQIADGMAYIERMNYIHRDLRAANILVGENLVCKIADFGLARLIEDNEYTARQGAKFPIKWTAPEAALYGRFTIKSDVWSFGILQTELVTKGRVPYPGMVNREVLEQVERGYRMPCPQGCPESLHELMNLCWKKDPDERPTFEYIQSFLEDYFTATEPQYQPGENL

The target of this assay is Tyrosine-protein kinase Yes (Homo sapiens) (UniProt P07947). The experiment in a line: qHTS for small molecule inhibitors of Yes1 kinase: Primary Screen (AID 686947). Further: nearly all actives have a fitted effect of over 60% in size. The note with it: Yes1 kinase biochemical qHTS inhibition; series mostly up to 76.9 µM. In a few lines:
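In this qHTS format, inhibition is expressed relative to DMSO controls with enzyme (maximum) and without enzyme (minimum). The 60 min room-temperature reaction uses 0.1 mM ATP, with ADP detected by luminescence.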
Background: In qHTS, concentration-response curves come from the screen itself.
Turning to `Cc1cc2c(C(C)C)c(O)c(O)c(C=O)c2c(O)c1-c1c(C)cc2c(C(C)C)c(O)c(O)c(C=O)c2c1O`, the Potency is 30.7 µM (active).

With `CN(C)CCN(C)CCc1ccc(Cl)c(Cl)c1`, the Potency result was “inactive”. Consider `Cn1cc(C2=C(c3cn(C4CCN(Cc5ccccn5)CC4)c4ccccc34)C(=O)NC2=O)c2ccccc21`, for which the Potency entry is “inactive”. Under `CC1=C2C[C@@H]3[C@@H](CC=C4C[C@@H](O)CC[C@@]43C)[C@@H]2CC[C@]12O[C@H]1C[C@H](C)CN[C@H]1[C@H]2C` stands “inactive”. Under `COC[C@H]1OC(=O)c2coc3c2[C@@]1(C)C1=C(C3=O)C2CCC(=O)[C@@]2(C)C[C@H]1OC(C)=O` (some centres undefined) stands “inactive”; under `C[C@]12CCC(=O)C(O)=C1CC[C@@H]1[C@@H]2CC[C@]2(C)C(=O)CC[C@@H]12`, “inactive”. With `C[C@@H]1[C@@H](C(=O)C[C@H]2O[C@@H]3O[C@]4(C)CC[C@@H]5[C@H](C)CC[C@@H]([C@H]2C)[C@@]35OO4)O[C@@H]2O[C@]3(C)CC[C@H]4[C@H](C)CC[C@@H]1[C@@]24OO3`, the Potency result was “inactive”. Turning to `Cc1cc(SCc2sc(-c3ccc(C(F)(F)F)c(F)c3)nc2C)ccc1OCC(=O)O`, the Potency result was “inactive”.

With `CCCCC/C=C\C/C=C\C/C=C\C/C=C\CCCC(=O)NC1CC1`, the Potency entry was “inactive”.

With `O=c1c(O)c(-c2ccc(O)c(O)c2)oc2cc(O)cc(O)c12`, the Potency is 15.4 µM (active). The entry for `Cc1sc2c(c1C)C(c1ccc(Cl)cc1)=N[C@@H](CC(=O)OC(C)(C)C)c1nnc(C)n1-2` is “inactive”; for `COC1(CS(=O)c2ccccc2)CCN(CCc2c[nH]c3ccc(F)cc23)CC1` (centres undefined) it is “inactive”.

For `C[C@@H]1[C@@H](CC(C[C@H]2O[C@@H]3O[C@]4(C)CC[C@@H]5[C@H](C)CC[C@@H]([C@H]2C)[C@@]35OO4)C[S+](=O)([O-])c2ccc(COC(=O)N(C)C)cc2)O[C@@H]2O[C@]3(C)CC[C@H]4[C@H](C)CC[C@@H]1[C@@]24OO3` (some centres undefined), the Potency entry is “inactive”. The entry for `Cn1c(CCCC(=O)O)nc2cc(N(CCCl)CCCl)ccc21` is “inactive”.

Values taken from PubChem BioAssay (NCATS).
